# Reference: ChEMBL document CHEMBL2218924, “A broad activity screen in support of a chemogenomic map for kinase signalling research and drug discovery” (Biochem J, 2013)
# Experiments:
# [1] = target: T1, Mitogen-activated protein kinase kinase kinase 7 (Homo sapiens) (UniProt O43318); conditions: at 1 µM
# T1 sequence (whole entry): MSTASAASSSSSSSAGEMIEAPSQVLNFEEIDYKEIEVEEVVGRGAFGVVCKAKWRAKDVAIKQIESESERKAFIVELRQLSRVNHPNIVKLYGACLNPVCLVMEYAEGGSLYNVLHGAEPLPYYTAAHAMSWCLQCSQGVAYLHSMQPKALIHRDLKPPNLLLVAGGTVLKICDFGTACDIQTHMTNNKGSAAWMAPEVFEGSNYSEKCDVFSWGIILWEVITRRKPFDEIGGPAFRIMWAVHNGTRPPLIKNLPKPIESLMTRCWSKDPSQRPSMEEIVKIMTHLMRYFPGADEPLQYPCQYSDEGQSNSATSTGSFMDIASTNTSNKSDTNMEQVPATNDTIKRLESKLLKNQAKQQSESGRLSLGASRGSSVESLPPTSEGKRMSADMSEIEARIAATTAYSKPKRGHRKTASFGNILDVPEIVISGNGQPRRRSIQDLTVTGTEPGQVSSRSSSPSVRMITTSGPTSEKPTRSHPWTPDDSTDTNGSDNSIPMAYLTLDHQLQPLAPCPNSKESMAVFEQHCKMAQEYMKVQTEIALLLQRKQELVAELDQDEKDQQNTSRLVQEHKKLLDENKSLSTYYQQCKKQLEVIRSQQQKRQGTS
# [2] = target: T1, Mitogen-activated protein kinase kinase kinase 7 (Homo sapiens); conditions: at 10 µM
# [3] = target: T2, Serine/threonine-protein kinase TAO1 (Homo sapiens) (UniProt Q7L7X3); conditions: at 1 µM
# T2 sequence (whole entry): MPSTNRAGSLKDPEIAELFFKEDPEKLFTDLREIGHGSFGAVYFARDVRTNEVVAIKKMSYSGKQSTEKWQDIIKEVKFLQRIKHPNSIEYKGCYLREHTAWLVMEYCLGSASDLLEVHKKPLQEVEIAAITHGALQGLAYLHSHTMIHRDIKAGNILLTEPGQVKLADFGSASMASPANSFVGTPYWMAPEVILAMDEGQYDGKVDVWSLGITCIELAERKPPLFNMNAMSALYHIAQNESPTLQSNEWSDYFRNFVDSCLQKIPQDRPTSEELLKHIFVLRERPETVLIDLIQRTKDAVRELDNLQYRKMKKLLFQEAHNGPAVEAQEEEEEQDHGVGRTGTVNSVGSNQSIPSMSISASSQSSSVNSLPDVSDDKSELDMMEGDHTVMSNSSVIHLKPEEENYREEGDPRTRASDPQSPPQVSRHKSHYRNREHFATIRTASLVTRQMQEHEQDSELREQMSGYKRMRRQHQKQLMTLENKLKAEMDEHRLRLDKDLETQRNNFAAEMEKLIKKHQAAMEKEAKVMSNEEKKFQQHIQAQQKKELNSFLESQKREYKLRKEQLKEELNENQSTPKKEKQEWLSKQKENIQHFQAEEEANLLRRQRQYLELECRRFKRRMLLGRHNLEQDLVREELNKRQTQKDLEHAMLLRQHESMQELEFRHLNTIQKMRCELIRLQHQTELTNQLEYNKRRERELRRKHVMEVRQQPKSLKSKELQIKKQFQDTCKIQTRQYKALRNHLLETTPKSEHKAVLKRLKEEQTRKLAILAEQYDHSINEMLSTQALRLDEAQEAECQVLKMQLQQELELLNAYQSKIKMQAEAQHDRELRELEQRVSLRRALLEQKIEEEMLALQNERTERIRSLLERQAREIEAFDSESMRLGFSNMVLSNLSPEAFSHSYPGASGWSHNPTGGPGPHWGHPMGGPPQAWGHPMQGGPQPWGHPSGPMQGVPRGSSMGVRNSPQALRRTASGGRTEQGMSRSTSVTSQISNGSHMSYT
# [4] = target: T2, Serine/threonine-protein kinase TAO1 (Homo sapiens); conditions: at 10 µM
# [5] = target: T3, Serine/threonine-protein kinase TAO2 (Homo sapiens) (UniProt Q9UL54); conditions: at 1 µM
# T3 sequence (whole entry): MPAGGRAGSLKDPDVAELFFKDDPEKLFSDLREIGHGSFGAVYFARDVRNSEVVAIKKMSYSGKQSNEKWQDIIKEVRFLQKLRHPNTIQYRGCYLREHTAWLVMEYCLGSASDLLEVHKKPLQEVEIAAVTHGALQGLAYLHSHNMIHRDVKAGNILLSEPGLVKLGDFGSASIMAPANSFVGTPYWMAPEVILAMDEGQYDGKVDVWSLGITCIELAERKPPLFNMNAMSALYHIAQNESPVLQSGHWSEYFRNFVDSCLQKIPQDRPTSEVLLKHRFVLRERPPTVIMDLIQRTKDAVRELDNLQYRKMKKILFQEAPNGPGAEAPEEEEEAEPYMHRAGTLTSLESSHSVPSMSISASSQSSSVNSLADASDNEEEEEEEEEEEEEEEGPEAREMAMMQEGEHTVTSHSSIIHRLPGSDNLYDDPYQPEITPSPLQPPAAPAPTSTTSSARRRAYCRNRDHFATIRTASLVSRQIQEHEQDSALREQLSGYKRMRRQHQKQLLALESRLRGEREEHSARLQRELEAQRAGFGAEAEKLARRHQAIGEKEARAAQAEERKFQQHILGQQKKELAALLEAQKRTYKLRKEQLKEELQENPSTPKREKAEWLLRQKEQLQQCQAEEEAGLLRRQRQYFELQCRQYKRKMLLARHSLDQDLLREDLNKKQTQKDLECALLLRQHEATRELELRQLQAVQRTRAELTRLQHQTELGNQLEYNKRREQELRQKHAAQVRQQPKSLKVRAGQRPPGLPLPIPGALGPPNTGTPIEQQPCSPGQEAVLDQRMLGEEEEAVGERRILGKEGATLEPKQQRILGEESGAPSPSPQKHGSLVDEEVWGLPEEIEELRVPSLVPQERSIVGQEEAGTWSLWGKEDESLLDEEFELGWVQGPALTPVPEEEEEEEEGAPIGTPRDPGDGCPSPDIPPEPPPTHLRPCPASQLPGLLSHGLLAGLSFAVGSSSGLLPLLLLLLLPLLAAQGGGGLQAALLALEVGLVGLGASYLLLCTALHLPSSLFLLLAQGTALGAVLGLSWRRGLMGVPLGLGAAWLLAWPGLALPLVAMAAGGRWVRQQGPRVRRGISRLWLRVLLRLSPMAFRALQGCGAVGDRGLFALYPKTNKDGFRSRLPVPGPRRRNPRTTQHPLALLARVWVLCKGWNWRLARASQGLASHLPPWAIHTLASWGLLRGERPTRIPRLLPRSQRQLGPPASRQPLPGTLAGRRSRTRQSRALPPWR
# [6] = target: T3, Serine/threonine-protein kinase TAO2 (Homo sapiens); conditions: at 10 µM
# [7] = target: T4, Serine/threonine-protein kinase TAO3 (Homo sapiens) (UniProt Q9H2K8); conditions: at 1 µM
# T4 sequence (whole entry): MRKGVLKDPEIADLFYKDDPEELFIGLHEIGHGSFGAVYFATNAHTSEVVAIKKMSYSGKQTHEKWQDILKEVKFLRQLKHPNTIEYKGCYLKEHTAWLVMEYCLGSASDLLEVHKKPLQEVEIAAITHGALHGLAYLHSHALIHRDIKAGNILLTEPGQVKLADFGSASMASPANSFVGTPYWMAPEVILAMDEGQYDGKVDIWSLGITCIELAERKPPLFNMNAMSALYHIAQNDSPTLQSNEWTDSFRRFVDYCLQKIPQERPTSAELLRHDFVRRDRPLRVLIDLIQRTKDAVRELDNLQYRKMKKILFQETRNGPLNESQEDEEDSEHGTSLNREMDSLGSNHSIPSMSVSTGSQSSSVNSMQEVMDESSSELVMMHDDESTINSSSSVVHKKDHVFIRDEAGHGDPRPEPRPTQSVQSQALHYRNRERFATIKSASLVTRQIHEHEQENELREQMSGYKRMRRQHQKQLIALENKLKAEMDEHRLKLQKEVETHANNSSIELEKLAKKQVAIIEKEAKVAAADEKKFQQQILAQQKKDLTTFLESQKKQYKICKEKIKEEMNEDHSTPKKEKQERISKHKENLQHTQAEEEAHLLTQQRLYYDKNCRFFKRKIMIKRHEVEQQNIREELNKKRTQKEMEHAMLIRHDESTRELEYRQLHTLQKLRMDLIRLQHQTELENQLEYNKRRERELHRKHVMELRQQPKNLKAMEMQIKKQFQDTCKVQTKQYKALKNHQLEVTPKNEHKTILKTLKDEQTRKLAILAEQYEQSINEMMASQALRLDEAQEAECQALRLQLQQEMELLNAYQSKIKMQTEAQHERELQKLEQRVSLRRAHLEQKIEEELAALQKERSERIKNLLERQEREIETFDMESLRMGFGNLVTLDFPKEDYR
# [8] = target: T4, Serine/threonine-protein kinase TAO3 (Homo sapiens); conditions: at 10 µM
# [9] = target: T5, Serine/threonine-protein kinase TBK1 (Homo sapiens) (UniProt Q9UHD2); conditions: at 1 µM
# T5 sequence (whole entry): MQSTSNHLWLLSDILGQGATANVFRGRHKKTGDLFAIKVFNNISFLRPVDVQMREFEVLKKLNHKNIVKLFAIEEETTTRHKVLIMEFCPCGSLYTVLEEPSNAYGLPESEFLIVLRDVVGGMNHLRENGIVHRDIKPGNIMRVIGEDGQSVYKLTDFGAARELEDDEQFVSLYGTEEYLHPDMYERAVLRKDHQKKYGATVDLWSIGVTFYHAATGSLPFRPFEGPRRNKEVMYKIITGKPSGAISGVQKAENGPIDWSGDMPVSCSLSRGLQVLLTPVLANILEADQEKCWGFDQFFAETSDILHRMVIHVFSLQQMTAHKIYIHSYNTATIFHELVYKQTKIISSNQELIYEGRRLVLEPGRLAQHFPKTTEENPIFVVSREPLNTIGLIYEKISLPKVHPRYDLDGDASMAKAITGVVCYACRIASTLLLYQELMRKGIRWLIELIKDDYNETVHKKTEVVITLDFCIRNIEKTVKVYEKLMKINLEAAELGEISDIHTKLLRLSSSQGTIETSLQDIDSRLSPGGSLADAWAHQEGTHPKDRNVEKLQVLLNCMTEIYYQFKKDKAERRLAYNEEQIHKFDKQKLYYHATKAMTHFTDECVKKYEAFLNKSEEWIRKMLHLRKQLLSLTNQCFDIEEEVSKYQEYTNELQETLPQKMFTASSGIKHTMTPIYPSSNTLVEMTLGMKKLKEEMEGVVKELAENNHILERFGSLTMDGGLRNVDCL
# [10] = target: T5, Serine/threonine-protein kinase TBK1 (Homo sapiens); conditions: at 10 µM
# [11] = target: T6, TGF-beta receptor type-1 (Homo sapiens) (UniProt P36897); conditions: at 1 µM
# T6 sequence (whole entry): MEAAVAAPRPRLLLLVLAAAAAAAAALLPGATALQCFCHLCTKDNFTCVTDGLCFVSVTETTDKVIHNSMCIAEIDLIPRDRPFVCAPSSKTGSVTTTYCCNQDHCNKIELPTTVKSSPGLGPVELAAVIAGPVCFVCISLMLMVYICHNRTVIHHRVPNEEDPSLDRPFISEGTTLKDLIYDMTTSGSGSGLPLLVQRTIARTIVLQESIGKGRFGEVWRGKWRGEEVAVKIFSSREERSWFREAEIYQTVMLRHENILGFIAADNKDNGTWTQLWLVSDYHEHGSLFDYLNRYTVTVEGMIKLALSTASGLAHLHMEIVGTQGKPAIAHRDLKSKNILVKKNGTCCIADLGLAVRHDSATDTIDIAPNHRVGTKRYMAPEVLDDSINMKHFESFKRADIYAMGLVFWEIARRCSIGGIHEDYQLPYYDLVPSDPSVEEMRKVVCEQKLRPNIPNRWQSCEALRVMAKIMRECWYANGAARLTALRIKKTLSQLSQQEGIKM
# [12] = target: T6, TGF-beta receptor type-1 (Homo sapiens); conditions: at 10 µM
# [13] = target: Insulin-like growth factor 1 receptor (Homo sapiens) (UniProt P08069); conditions: at 1 µM
# Insulin-like growth factor 1 receptor (Homo sapiens), sequence (P08069 31-736 limits assumed): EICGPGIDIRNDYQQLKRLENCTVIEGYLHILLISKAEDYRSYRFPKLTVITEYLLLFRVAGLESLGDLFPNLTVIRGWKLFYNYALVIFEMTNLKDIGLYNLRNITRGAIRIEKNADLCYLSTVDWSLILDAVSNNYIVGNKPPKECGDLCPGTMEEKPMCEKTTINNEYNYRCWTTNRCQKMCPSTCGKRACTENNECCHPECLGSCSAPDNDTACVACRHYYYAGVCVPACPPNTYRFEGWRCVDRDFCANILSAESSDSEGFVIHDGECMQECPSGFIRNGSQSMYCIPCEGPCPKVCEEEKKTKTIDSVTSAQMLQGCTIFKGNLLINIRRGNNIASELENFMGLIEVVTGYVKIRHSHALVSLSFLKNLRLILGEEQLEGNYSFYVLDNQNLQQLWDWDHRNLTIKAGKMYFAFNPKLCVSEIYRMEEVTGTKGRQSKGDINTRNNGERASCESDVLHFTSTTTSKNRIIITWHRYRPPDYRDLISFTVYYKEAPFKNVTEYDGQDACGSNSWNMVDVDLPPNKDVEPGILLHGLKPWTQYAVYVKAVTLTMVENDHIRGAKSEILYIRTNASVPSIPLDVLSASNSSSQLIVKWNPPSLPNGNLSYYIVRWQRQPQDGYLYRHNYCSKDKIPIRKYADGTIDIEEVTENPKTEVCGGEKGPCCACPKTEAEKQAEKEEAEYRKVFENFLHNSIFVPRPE
# Insulin-like growth factor 1 receptor (Homo sapiens), sequence (P08069 741-1367 limits assumed): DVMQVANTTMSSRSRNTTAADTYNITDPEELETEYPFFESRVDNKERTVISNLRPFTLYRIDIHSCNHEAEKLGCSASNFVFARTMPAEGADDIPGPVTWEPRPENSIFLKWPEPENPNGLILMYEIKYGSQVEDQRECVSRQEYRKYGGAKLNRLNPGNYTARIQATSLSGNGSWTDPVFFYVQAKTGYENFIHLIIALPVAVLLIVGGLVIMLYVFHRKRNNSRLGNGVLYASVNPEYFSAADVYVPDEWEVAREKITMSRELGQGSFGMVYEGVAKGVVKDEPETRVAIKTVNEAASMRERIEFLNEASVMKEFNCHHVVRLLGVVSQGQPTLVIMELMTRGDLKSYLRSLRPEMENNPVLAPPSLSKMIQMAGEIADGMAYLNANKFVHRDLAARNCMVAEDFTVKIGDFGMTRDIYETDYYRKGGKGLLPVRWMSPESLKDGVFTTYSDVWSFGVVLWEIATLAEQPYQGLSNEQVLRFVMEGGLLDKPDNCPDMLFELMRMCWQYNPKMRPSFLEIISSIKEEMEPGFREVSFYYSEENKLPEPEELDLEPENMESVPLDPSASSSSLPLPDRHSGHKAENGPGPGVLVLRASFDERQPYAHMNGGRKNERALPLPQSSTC
# [14] = target: Insulin-like growth factor 1 receptor (Homo sapiens) (UniProt P08069); conditions: at 10 µM
# [15] = target: Insulin receptor (Homo sapiens) (UniProt P06213); conditions: at 1 µM
# Insulin receptor (Homo sapiens), sequence (P06213 28-758 limits assumed): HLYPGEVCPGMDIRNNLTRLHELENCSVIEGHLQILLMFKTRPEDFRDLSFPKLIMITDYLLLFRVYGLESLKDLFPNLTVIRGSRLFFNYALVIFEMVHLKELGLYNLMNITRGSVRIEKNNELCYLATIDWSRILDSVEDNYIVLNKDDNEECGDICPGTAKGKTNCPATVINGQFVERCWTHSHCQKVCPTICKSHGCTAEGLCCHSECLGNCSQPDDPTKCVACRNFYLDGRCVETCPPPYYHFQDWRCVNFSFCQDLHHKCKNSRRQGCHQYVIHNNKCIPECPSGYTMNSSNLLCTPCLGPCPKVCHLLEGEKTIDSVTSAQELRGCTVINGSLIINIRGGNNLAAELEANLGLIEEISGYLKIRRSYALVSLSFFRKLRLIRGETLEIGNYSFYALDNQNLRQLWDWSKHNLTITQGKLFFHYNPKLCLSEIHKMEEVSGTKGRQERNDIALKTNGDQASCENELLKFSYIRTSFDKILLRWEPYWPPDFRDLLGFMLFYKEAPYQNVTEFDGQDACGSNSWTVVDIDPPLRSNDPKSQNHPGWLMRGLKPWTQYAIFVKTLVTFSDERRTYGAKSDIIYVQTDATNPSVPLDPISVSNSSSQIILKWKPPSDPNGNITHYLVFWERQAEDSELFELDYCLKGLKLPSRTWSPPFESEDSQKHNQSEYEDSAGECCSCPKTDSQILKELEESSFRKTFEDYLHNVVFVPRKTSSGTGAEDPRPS
# Insulin receptor (Homo sapiens), sequence (P06213 763-1382 limits assumed): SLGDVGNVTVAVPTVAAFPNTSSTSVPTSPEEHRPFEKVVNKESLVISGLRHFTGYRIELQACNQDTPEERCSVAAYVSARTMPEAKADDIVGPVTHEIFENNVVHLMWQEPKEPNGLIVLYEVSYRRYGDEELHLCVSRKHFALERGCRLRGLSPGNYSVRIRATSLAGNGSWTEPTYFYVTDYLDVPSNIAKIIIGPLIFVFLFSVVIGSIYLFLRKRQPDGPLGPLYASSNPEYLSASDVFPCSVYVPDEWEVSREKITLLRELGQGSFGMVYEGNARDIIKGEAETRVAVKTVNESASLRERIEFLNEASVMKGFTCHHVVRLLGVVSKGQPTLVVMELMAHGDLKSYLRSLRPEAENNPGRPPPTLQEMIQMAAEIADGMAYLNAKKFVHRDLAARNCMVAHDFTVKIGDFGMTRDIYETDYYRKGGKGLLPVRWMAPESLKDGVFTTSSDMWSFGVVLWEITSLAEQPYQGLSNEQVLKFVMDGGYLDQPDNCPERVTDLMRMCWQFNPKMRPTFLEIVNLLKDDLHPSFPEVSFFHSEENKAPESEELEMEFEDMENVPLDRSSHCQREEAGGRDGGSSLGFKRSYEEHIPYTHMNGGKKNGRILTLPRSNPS
smiles,measurement,setting,value
c1ccc(-c2n[nH]cc2-c2ccnc3ccccc23)nc1,residual activity,[1],91%
same,residual activity,[2],71%
same,residual activity,[3],107%
same,residual activity,[4],95%
same,residual activity,[5],103%
same,residual activity,[6],86%
same,residual activity,[7],91%
same,residual activity,[8],84%
same,residual activity,[9],71%
same,residual activity,[10],66%
same,residual activity,[11],6%
same,residual activity,[12],0%
same,residual activity,[13],99%
same,residual activity,[14],82%
same,residual activity,[15],108%
